23 sequences from paper PMC7819943, “Rice protein-binding microarrays: a tool to detect cis-acting elements near promoter regions in rice” can be followed below.

The full ranking holds about 68,000 sequences; the median of “fluorescence intensity (a.u.)” is about 9,100, and the highest 2% start at about 16,000. Many of the other results were omitted from the sample, so the highest values are more common in it than they were.

Chain of OsWRKY34 (Q0JBA9 entry or part of it): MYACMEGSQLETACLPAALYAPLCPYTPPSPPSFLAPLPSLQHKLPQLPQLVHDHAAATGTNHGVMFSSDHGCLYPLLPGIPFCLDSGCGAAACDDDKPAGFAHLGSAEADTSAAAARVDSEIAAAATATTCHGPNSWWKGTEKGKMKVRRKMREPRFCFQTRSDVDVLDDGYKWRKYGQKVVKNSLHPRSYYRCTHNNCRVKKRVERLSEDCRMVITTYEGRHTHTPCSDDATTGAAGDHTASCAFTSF

This experiment addresses OsWRKY34 (Oryza sativa, UniProt Q0JBA9 1-250). The experiment is described as follows: protein-binding microarray (RPBM); PBS, 2% BSA, 51.3 ng/ul salmon testes DNA, 50 uM zinc acetate, 200 nM TF, 25 C, 1 h; high values mean tight binding. As to conditions: protein: recombinant; tags: N-terminal polyhistidine and DsRed monomer fusion (pET32a); label: CyDye5-dUTP incorporated in the synthesized complementary strand; 3' TTTTT single-stranded linker to array surface; dsDNA, one strand shown. In short, it runs like this:
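Per-feature fluorescence intensity (arbitrary units), read on an Axon 4000B scanner, is the binding signal. Transcription factors carrying an N-terminal polyhistidine tag and DsRed fusion were expressed in E. coli BL21-CodonPlus and purified on Ni–NTA. A custom Agilent array, made double-stranded by primer extension with Cy5-dUTP and blocked with 2% BSA, was incubated with 200 nM protein in PBS, 2% BSA, salmon testes DNA and 50 µM zinc acetate at 25 °C for 1 h and then washed.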
“TTCGTTAAATTATTTTTCTTTTTCGTTTTTTTTTTTTGTTCGGAGTCACCTAGTGCAG”: the binding signal is 8930 fluorescence intensity (a.u.).
For “GTGGTGTAGTGGGAGCGGCCGAGATGGGGCGTCGACGGGGCGGAGTCACCTAGTGCAG”, the binding signal was 8770 fluorescence intensity (a.u.).
Next, “CAGATTGTTTTCCATGATTCTTAGCCTCTCTGATGTTTGACGGAGTCACCTAGTGCAG”: 9640 fluorescence intensity (a.u.); “ACCATTATTCTGTTGTCAACTGCATGCCGCAACAAACTGACGGAGTCACCTAGTGCAG”: 8420 fluorescence intensity (a.u.).
On to “TAGCTAGCTCTTGTACAGGTTTCCTCACCTGCTGTATCGACGGAGTCACCTAGTGCAG”, for which the binding signal was 8060 fluorescence intensity (a.u.).
Consider “CGGCGGCGGCGACCGCGGGTAGGGTGGGTGGCGCGGGCCGCGGAGTCACCTAGTGCAG”, for which the binding signal is 9330 fluorescence intensity (a.u.).
Consider “ATATCCCTTCTCTTCCCTCATCTCTCCACCTCTTCCATCTCGGAGTCACCTAGTGCAG”, for which the binding signal is 8890 fluorescence intensity (a.u.).
On to “CGCTGCTTTTGCTGCTGCTGTTGATGATGCATCCCATTCCCGGAGTCACCTAGTGCAG”, for which the binding signal was 9140 fluorescence intensity (a.u.).
As to “ACCTCCTTTTCATACAGCCGGCGTGGCATTTGTGGGCCCACGGAGTCACCTAGTGCAG”, the binding signal was 9220 fluorescence intensity (a.u.).
“TAGTTCATCCTTGACATCAAGTGGGTTGCTAGTCTCATTCCGGAGTCACCTAGTGCAG”: the binding signal was 9450 fluorescence intensity (a.u.).
Next, “CGTCGGGGTTGGGGTTGGGGCTGGGGCCGGCGCCGACGCCCGGAGTCACCTAGTGCAG”: 13400 fluorescence intensity (a.u.); “CAACGAGGAGCGATGCATATCTAGCAGTTTTGTTTTTCATCGGAGTCACCTAGTGCAG”: 8420 fluorescence intensity (a.u.).
On to “TTATTTTGTGATTACTATCTCTCCGTTCATGTTTCTATCTCGGAGTCACCTAGTGCAG”, for which the binding signal is 16400 fluorescence intensity (a.u.).
With “CGCCTCTTTTCGTTTCGTTTCGCCGCCCGCTTCCGCCGCGCGGAGTCACCTAGTGCAG”, the binding signal was 23300 fluorescence intensity (a.u.).
With “GTACGCAACTTGTCCGCAGCCGCGACCCCGACCCGACCCGCGGAGTCACCTAGTGCAG”, the binding signal is 8200 fluorescence intensity (a.u.).
Take “CGGTCTTTGCCAAATTCCCACTCCGCTTGGCTTTCTGGCCCGGAGTCACCTAGTGCAG”: the binding signal was 8250 fluorescence intensity (a.u.).
Regarding “GAGACGTTGTATATCTGGTTTTGTGGTTTGGGGATGTTTTCGGAGTCACCTAGTGCAG”, the binding signal is 20100 fluorescence intensity (a.u.).
On to “GCTCCCTGCTGCCATATCCTATCATCTCCTCTCTTCCTCTCGGAGTCACCTAGTGCAG”, for which the binding signal was 8540 fluorescence intensity (a.u.).
For “TATATACTTTCATGGGTCTATATTTATATGTATGTATACACGGAGTCACCTAGTGCAG”, the binding signal is 8690 fluorescence intensity (a.u.).
As for “AACTCATCTGACAGTGATCCATCGTCCTTTTTCTTTGACTCGGAGTCACCTAGTGCAG”, the binding signal was 10100 fluorescence intensity (a.u.).
Take “TGTTTGCACCTTATTACGGTTCTGCGCGCTCTCTCTCTCGCGGAGTCACCTAGTGCAG”: the binding signal was 8560 fluorescence intensity (a.u.).
For the sequence “ATGTTGCCCTTTGTTCTGCTGTTTCCTGGTTATATGGGATCGGAGTCACCTAGTGCAG”, the binding signal was 17500 fluorescence intensity (a.u.).
“CATTGATTTTTTTTCTGTTTTCATGATCAATTTTTTTTCTCGGAGTCACCTAGTGCAG”: the binding signal was 11100 fluorescence intensity (a.u.).
